Screening data deposited in PubChem BioAssay by National Center for Advancing Translational Sciences (NCATS).
HT1080NT lethal: kills 2HG-producing HT-1080-NT fibrosarcoma cells; HT-1080-NT fibrosarcoma viability, CellTiter-Glo ATP luminescence, 48 h; Potency, µM (doses to about 46.1 µM), for the others: at the top dose activity, negative = less viability, hits mostly cytotoxic; actives 1.6% (n = 360,000);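 further: NT is the 2HG producing partner of a matched IDH1 knockdown line; potency means the concentration at half of the fitted maximal effect; 0% = DMSO-treated cells and -100% = media-only wells without cells; nearly all actives have a fitted effect of over 55% in size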
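Toxicity toward the 2HG-producing NT line was scored as %Activity, normalised to DMSO and no-cell wells, from CellTiter-Glo luminescence after 48 hours' treatment.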
TDP1 cell noCPT: qHTS for Inhibitors of human tyrosyl-DNA phosphodiesterase 1 (TDP1): qHTS in cells in absence of CPT | DT40 Tdp1-/- hTDP1 cells, no CPT, ATP luminescence, 48 h | Potency, µM (highest dose often 46.2 µM), inactives show at the highest dose activity change, negative = growth inhibition, most hits filed as inhibitors | actives 15% (n = 420,000) | AID 686978, 2013; further: potency means the concentration at half of the fitted maximal effect; nearly all actives have a fitted effect of over 55% in size
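Luminescent ATP content (CellTiter-Glo) served as the growth readout. Knockout chicken DT40 cells expressing human TDP1 were exposed to compounds without camptothecin for a minimum 48 hr at 37 °C.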
HT1080 IDH1KD tx: kills HT-1080 cells with IDH1 knockdown | actives 2% (n = 360,000) | HT-1080 IDH1 knockdown viability, ATP luminescence, 48 h | AID 686971 | Potency, µM (top dose mostly 46.1 µM), inactives show top-dose activity, negative = toxicity, usual class: cytotoxic;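 further: potency means the concentration at half of the fitted maximal effect; 0% = DMSO wells and -100% = cell-free medium wells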
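CellTiter-Glo luminescence after 48 h compound exposure at 37 degrees C of IDH1-knockdown HT-1080 cells in 5% FBS RPMI. %Activity scaled between DMSO wells and cell-free media wells, with curves fitted and assigned curve classes.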
TDP1 cell CPT: growth inhibition of DT40 Tdp1-/-;hTDP1 cells with camptothecin (screen for TDP1 inhibitors) | Potency, µM (titrated, usually from 46.2 µM), for the others: at the top dose activity change, negative = growth inhibition, hits mostly inhibitors | chicken DT40 Tdp1-/-;hTDP1 cells + 20 nM CPT, ATP luminescence, 48 h | actives 12% (n = 420,000); further: potency means the concentration at half of the fitted maximal effect; nearly all actives have a fitted effect of over 55% in size
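Chicken DT40 Tdp1-/- cells stably complemented with human TDP1 were seeded at 400 cells/well in medium containing 20 nM camptothecin, exposed to pin-transferred compounds, and grown at 37 °C for at least 48 hr. Viability was read as ATP luminescence.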
IL-1B inflam inh: inhibitors of inflammasome signaling (IL-1 beta secretion) | activity change, % at 57.5 µM | AID 743279 | actives 4.7% (n = 360,000) | THP-1 LPS/ATP IL-1B secretion, AlphaLISA, 16 h; hits give low values; in the data active means activity change below about -50%; inconclusive means mostly about -30% to -49%
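THP-1 cells pretreated 1 hr with compounds (up to 57.5 uM final), then stimulated with LPS (250 ng/mL final) plus ATP (1.25 mM final); secreted IL-1B measured by AlphaLISA after 16 hr, decreased signal indicating inhibition.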
ALOX12 inh: blocks human arachidonate 12S-lipoxygenase; purified 12hLO, xylenol orange hydroperoxide absorbance; Potency, µM (highest dose often 108 µM), for inactives: top-dose activity change, negative = inhibition, most hits filed as inhibitors; actives 1.1% (n = 580,000); further: potency means the concentration at half of the fitted maximal effect
Target sequence (P18054 whole entry, looked up): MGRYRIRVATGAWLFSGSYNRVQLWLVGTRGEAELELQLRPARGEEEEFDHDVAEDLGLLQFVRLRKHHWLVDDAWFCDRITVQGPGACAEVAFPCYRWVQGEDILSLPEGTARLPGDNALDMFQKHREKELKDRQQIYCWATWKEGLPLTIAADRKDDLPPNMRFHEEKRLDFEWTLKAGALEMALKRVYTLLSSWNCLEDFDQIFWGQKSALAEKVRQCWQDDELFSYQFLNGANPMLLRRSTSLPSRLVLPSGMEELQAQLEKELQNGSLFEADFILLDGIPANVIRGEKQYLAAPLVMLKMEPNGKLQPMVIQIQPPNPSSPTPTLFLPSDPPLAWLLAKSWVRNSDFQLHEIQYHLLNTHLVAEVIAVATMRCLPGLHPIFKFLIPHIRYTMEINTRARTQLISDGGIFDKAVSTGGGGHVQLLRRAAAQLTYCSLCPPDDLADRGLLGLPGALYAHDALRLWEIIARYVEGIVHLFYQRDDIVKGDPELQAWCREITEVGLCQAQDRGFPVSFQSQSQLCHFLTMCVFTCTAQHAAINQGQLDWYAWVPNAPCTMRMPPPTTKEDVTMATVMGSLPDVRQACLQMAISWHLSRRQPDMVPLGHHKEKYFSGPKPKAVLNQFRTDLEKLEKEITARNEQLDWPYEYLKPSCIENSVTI
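Hydroperoxide product was detected by ferrous iron/xylenol orange as the 573 to 405 nm absorbance ratio. Arachidonic acid at 40 uM (final) was turned over for 30 min at room temperature by 150 nM human 12hLO, pH 7.0 Hepes buffer, after 15 min compound preincubation.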
* marks the source's active call; other numbers are inactive results; i = inactive; u = inconclusive; x = no result shown; [ ] = remark or other dose. The sample as a whole holds a higher share of hits than the screen did. Unless noted, the call rests on the fitted dose curve; in most records, active means well fitted curve in the direction sought with a large enough effect; inconclusive means small, poorly fitted or top-dose-only effect, or another doubt; inactive means no such curve, though single readings can be large; an effect the other way counts as inactive or inconclusive. Unless noted, on the % scale 0 is the no-effect control and ±100 the full control effect.

SMILES | HT1080NT lethal | TDP1 cell noCPT | HT1080 IDH1KD tx | TDP1 cell CPT | IL-1B inflam inh | ALOX12 inh
O=C(CN1C(=O)NC(Cc2c[nH]c3ccccc23)C1=O)Nc1ccccc1F (centres undefined) | x | x | x | x | x | 12%
Fc1ccc(CSc2cccc3cccnc23)cc1 | x | x | x | x | x | 2%
O=c1c2ccccc2sn1-c1ccc(S(=O)(=O)N2CCCCC2)cc1 | 2% | 16µM* | 0% | 2.1µM* | -91* | u
CCN1CCC2(CCC1=O)CN(Cc1cccc(Cl)c1F)CCN2C (centres undefined) | x | x | x | x | x | 7%
O=C(Cc1ccccc1)Nc1ccc(Oc2ccccc2)cc1 | x | x | x | x | x | -54%
O=C(Nc1cccc(Cl)c1)c1cc(-c2ccccc2)on1 | x | -5% | x | -20% | x | -2%
CNC(=S)N1CCN(c2nc(-c3cccc(OC)c3)cs2)CC1 | -16% | u | -2% | u | 0 | -6%
CCC(C)(C)C1CCc2c(sc(NC(=O)/C=C/c3ccccc3)c2C#N)C1 (centres undefined) | x | x | x | x | x | 28%
Cc1cc(C(=O)CSc2n[nH]c(N)n2)c(C)n1-c1cc(F)ccc1F | -15% | u | -18% | -18% | -1 | u
Cc1onc(-c2ccccc2)c1C(=O)Nc1nnc(COc2ccc(Cl)cc2)s1 | u | 8.2µM* | u | 5.8µM* | -13 | x
Cc1ccc(Cl)cc1N1CCN(C(=O)c2cc3c(=O)n(C)c4ccccc4c3n2C)CC1 | 2% | 16µM* | 5% | 18µM* | 56 | 378%
CN1CCN(c2nc(-c3ccc(Br)cc3)nnc2-c2ccccc2)CC1 | u | 12µM* | 21µM* | 16µM* | -58* | 5%
O=C1NC(=NC2CCCCC2)C2(CCN(CC3CCCCC3)CC2)N1c1cccnc1 | x | x | x | x | x | 7%[6.33 µM]
Cc1cc(N2CCC(C)CC2)nc2ccc(NC(=O)CCC(=O)N3CCN(c4cccc(C(F)(F)F)c4)CC3)cc12 | x | 2.3µM* | x | 3.3µM* | x | 7%
C[C@H](C(=O)NCCN1CCOCC1)C1CC[C@@]2(C)Cc3sc(NC(=O)CC(C)(C)C)nc3[C@@H](C)[C@@H]2[C@H]1O (some centres undefined) | x | x | x | x | x | 28%
Cc1ccc(C(=O)NC(C)c2ccc(C(F)(F)F)cc2)cn1 (centres undefined) | x | x | x | x | x | 32%
CCc1ccccc1NC(=O)CSc1nc2n[nH]c(C)c2c(=N)n1-c1cccc(OC)c1 | -29% | 23µM* | u | 16µM* | -6 | -8%
COc1ccc(N2CCN(C(=O)CN3C(=O)NC4(CCCc5ccccc54)C3=O)CC2)cc1 (centres undefined) | -4% | 16µM* | -14% | -8% | -4 | u
O=C(Nc1ccc(F)cc1F)C1=C(N2CCOCC2)c2ccccc2S1(=O)=O | x | x | x | x | x | 31%
COC[C@@H]1CN(Cc2ccc(OC)cc2OC)C[C@H]1c1nc(C)no1 | x | x | x | x | x | 26%
Cc1ccc2c(c1)[C@@H]1CN(C)CC[C@@H]1N2S(=O)(=O)c1ccc([N+](=O)[O-])cc1 | -21% | -28% | -2% | u | -13 | u
COc1ccc(/C=C/C(=O)Oc2ccc(C=O)cc2OC)cc1 | 2% | -19% | 6% | -19% | 0 | 448%
O=C(Cc1ccc(Cl)cc1)Nc1cccc(-c2nnc(-c3ccco3)o2)c1 | u | u | u | u | 29 | -4%
Cc1cc(C)nc(/N=C(\N)Nc2ccc(CC(=O)OC(C)C)cc2)n1 | -12% | 3.3µM* | -27% | u | -99* | 15%
COc1ccc(CN2CCC[C@]3(N[C@H](c4ccc(C(F)(F)F)cc4)[C@@H]4C(=O)N(Cc5ccccc5)C(=O)[C@@H]43)C2=O)cc1 | -15% | u | -23% | u | -16 | u
SMILES | HT1080NT lethal | TDP1 cell noCPT | HT1080 IDH1KD tx | TDP1 cell CPT | IL-1B inflam inh | ALOX12 inh
CCOc1cc(CNC(=O)c2ccc(C)c(NC(=O)c3nsc4ccccc34)c2)ccc1OC | x | 7.3µM* | x | 7.3µM* | x | -24%
C#Cc1ccc([C@@H]2C=C(C(=O)Nc3ccccc3)O[C@H](OCC)[C@H]2CCCO)cc1 | -3% | 13µM* | -11% | 16µM* | u | 6%
COc1cc2c(cc1OC)CN(C(=O)c1cccc(S(=O)(=O)N(C)C)c1)CC2 | 0% | 0% | 6% | -10% | 10 | 0%
CC(=O)N1CCN(c2ccc([N+](=O)[O-])c(-n3nc(-c4ccc(C)cc4)c4ccccc4c3=O)c2)CC1 | x | x | x | x | x | -7%
Cc1cccc(/C=N/NC(=O)c2cc(-c3cccnc3)nc3ccccc23)c1 | 10% | -3% | 20% | 0% | 47 | -9%
O=c1oc2cc(Br)ccc2n1CSC1=NCCS1 | -21% | 18µM* | 8%[9.24 µM] | 21µM* | -65* | 0%
O=C(CNS(=O)(=O)c1ccccc1)OCC(=O)c1ccc(Br)cc1 | -2% | -5% | 2% | 2% | -4 | -14%
Cc1ccc(CN(C(=O)c2cc(=O)c3cc(C)cc(C)c3o2)C2CCS(=O)(=O)C2)cc1 (centres undefined) | -4% | 18µM* | -1% | u | -16 | u
CCCn1c(NC(=O)C2COc3ccccc3O2)nc2ccccc21 (centres undefined) | -22% | 18µM* | -16% | 18µM* | 5 | -2%
O=C(CCNC(=O)c1ccc(Cl)cc1)Nc1ccc(S(=O)(=O)N2CCOCC2)cc1 | -3% | -4% | -3% | u | 16 | 242%
CC(C)(C)NC(=O)C1CCCN(S(=O)(=O)c2cccc3cccnc23)C1 (centres undefined) | -3% | -27% | 0% | u | 36 | 384%
CCOc1ccccc1N1CCN(C(=O)c2csc(C)c2CC)CC1 | 3% | 21µM* | 1% | u | u | -2%
C1=Cc2ccccc2/C1=C\c1cc[cH-]c1.[Fe+2].c1cc[cH-]c1 | x | u | x | 11µM* | x | x
Cc1ccc(-n2c(C)cc(C(=O)CSc3n[nH]c(N)n3)c2C)cc1 | 1% | 13µM* | u | u | 9 | -26%
COc1ccc(NC(=O)c2sc3nc4c(c(-c5ccco5)c3c2N)CCCCC4)cc1 | x | x | x | x | x | 1%
COc1ccc(OC)c(/C=C/C(=O)c2ccc3c(c2)OCCO3)c1 | u | u | u | u | -101* | -26%
CCOC(=O)C(NC(=O)[C@@H](NC(=O)c1ccccc1OCC)C(C)C)C(=O)OCC | x | x | x | x | x | 38%
Cc1ccc(C(O)c2ncc(-c3ccc(C(F)(F)F)cc3)[nH]2)cc1F (centres undefined) | u | 21µM* | u | u | -23 | -11%
CCc1ccccc1OCC(=O)Nc1cccc(S(=O)(=O)NCc2ccco2)c1 | -17% | u | -18% | 18µM* | u | -8%
CN1CCN(c2ccc(CNS(=O)(=O)c3ccc(Cl)cc3)cc2)CC1 | 10% | 12µM* | 20% | u | -2 | i
Cc1nc(NC(=O)c2c(F)cccc2Cl)sc1C | x | x | x | x | x | 2%
Cc1csc(NC(=O)Cc2ccc(Br)cc2)n1 | -23% | -6% | -10% | 8% | -9 | 18%
